# Measured values published in PubChem BioAssay (NCI).
# About 83,000 compounds went through this panel and 20% of them were active in at least one assay; those are over-represented in the sample as a whole.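 Note: values are percent growth. 100 is the growth of untreated cells, values between 100 and 0 indicate rising inhibition; between -100 and 0 indicates cell death.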 Values without a mark were called inactive. The source made the active and inactive calls. Rule for the calls: active = growth percent below 10; inactive = the rest.
# How the values were obtained:
# Assay in all cases: NCI-60 one-dose screen, 48 h (100 = growth as untreated, 0 = no growth, -100 = all killed)
# HT29 colon = conditions: 10 µM unless noted
# SNB-75 CNS = conditions: 10 µM unless noted
# SNB-19 CNS = conditions: 10 µM unless noted
# U251 CNS = conditions: 10 µM unless noted
# PC-3 prostate = conditions: 10 µM unless noted
# SK-MEL-5 melanoma = conditions: 10 µM unless noted
# UACC-62 melanoma = conditions: 10 µM unless noted
# LOX IMVI melanoma = conditions: 10 µM unless noted
# SK-MEL-28 melanoma = conditions: 10 µM
# SK-MEL-2 melanoma = conditions: 10 µM unless noted
# EKVX NSCLC = conditions: 10 µM unless noted
# SN12C renal = conditions: 10 µM unless noted
# UO-31 renal = conditions: 10 µM unless noted
# TK-10 renal = conditions: 10 µM unless noted
# ACHN renal = conditions: 10 µM unless noted
# CAKI-1 renal = conditions: 10 µM unless noted
# A498 renal = conditions: 10 µM unless noted
# CCRF-CEM leukemia = conditions: 10 µM unless noted
# MOLT-4 leukemia = conditions: 10 µM unless noted
# SR leukemia = conditions: 10 µM unless noted
SMILES,growth (HT29 colon),growth (SNB-75 CNS),growth (SNB-19 CNS),growth (U251 CNS),growth (PC-3 prostate),growth (SK-MEL-5 melanoma),growth (UACC-62 melanoma),growth (LOX IMVI melanoma),growth (SK-MEL-28 melanoma),growth (SK-MEL-2 melanoma),growth (EKVX NSCLC),growth (SN12C renal),growth (UO-31 renal),growth (TK-10 renal),growth (ACHN renal),growth (CAKI-1 renal),growth (A498 renal),growth (CCRF-CEM leukemia),growth (MOLT-4 leukemia),growth (SR leukemia)
NCCOc1ccccc1/C=C1\c2ccccc2-c2ccc([N+](=O)[O-])cc21,-59.7% (active),-5.59% (active),10.6%,-74.1% (active),36.8%,30.1%,20.7%,-93.8% (active),48%,78.3%,54.9%,-17.9% (active),-7% (active),-1.56% (active),-73.6% (active),1.27% (active),25.1%,0.81% (active),-14.1% (active),-23.7% (active)
O=Cc1c(OCc2cnnn2CC(=O)Nc2ccc(Cl)cc2)ccc2ccccc12,107%,81.3%,93.8%,101%,105%,100%,87%,99.5%,102%,102%,96.6%,97.3%,73.2%,118%,94.9%,94%,96.7%,110%,90.7%,90.5%
COC(=O)/C(CCC=C(C)C)=C1\[C@@H](OC(C)=O)C[C@@]2(C)[C@H]1C[C@@H](O)[C@H]1[C@@]3(C)CC[C@H](NC(=O)c4cnccn4)[C@@H](C)[C@@H]3CC[C@@]12C,99%,86.3%,96.5%,98.3%,86.2%,96.5%,86.6%,93.5%,111%,118%,94.1%,95.7%,85.6%,117%,101%,92%,108%,103%,83.9%,93.5%
COc1cc2nc(-c3cnc(N(C)C)nc3)nc(NC3CCN(Cc4ccccc4)CC3)c2cc1OC,-84.4% (active),-96.7% (active),-79.2% (active),-87.4% (active),-83.2% (active),10.6%,-94.5% (active),-91.9% (active),-78.7% (active),89.5%,-71.2% (active),-87.2% (active),-81.2% (active),-98.6% (active),-100% (active),-90.9% (active),43.2%,-31.3% (active),-16.5% (active),4.28% (active)
O=C(Nc1ccc(N2CCNCC2)cn1)c1[nH]ncc1Nc1ncnc2sccc12,2.95% (active),59.5%,48.7%,-51.1% (active),23.7%,58.2%,74.7%,-75.1% (active),-81.4% (active),85.7%,65.8%,66.9%,76.1%,87.1%,60.2%,54.1%,80.7%,5.54% (active),2.22% (active),-5.97% (active)
CCOC(=O)c1sc(-c2ccc(OS(=O)(=O)c3ccccc3[N+](=O)[O-])c(C=O)c2)nc1C,110%,73.4%,76.1%,43%,70%,-57.3% (active),64%,-6.91% (active),79.4%,86.6%,92.3%,3.63% (active),57.1%,85.5%,101%,38.8%,-84.6% (active),12.1%,9.88% (active),9.06% (active)
O=C(c1nc2ccccc2[nH]1)C1[C@@H](c2cccc(O)c2)C2CC3CCCCC3N2[C@@]12C(=O)Nc1cc(Cl)ccc12 (stereo not given in full),50.6%,27.2%,42.4%,37.7%,24%,37.2%,47.6%,22.3%,45%,60.2%,41.9%,43.6%,33.5%,72.4%,30.4%,80%,52.7%,15%,7.08% (active),3.72% (active)
COc1cc(/C=C2\CN(S(=O)(=O)c3ccccc3)C/C(=C\c3cc(CN4CCCC4)c(O)c(OC)c3)C2=O)cc(CN2CCCC2)c1O,-9.09% (active),20.2%,12.2%,-21.7% (active),8.85% (active),20.7%,-60% (active),-75.4% (active),10.5%,-0.727% (active),24.7%,-25.8% (active),34.7%,26.8%,12.1%,75.3%,8.57% (active),7.45% (active),1.22% (active),17.5%
Cc1sc2ncn(CC(=O)Nc3ccc(S(N)(=O)=O)cc3)c(=O)c2c1C,107%,86.1%,98.5%,100%,101%,99.3%,96.5%,99%,110%,106%,95.8%,98.6%,73.1%,109%,103%,95.4%,100%,105%,102%,117%
COc1ccc(-n2c(C(O)c3ccccc3)nn(CN3CCOCC3)c2=S)cc1 (stereo not given),109%,87.4%,92.7%,95.2%,101%,112%,95.8%,95.4%,89.2%,95.2%,111%,91%,77.5%,119%,88.6%,97%,115%,96.6%,123%,193%
Cc1cc2c(c(C)c1Cl)C(=O)/C(=C/c1ccco1)O2,98.3%,76.7%,95.2%,96.2%,98.5%,69.9%,88.7%,93%,107%,102%,83.4%,96%,78.3%,93.9%,92.2%,93.7%,104%,95.6%,97.3%,69.7%
COC(=O)/C(CCC=C(C)C)=C1\[C@@H](OC(C)=O)C[C@@]2(C)[C@H]1CC(=O)[C@H]1[C@@]3(C)CC[C@H](NCc4ccccc4)[C@@H](C)[C@@H]3CC[C@@]12C,37.8%,83.2%,95.7%,74%,70.4%,89.6%,86.7%,81.8%,96.7%,106%,87.9%,87%,69.9%,111%,99.3%,86.8%,91.9%,76.4%,61.7%,1.93% (active)
O=C(NCc1ccccc1)C1CN(c2ccc(Cl)cc2)N(c2ccc(Cl)cc2)C1=O (stereo not given),48.8%,82.9%,84.9%,84.2%,67.9%,83.3%,58.7%,88.4%,88.9%,85.8%,87.8%,91%,55.9%,95.7%,94.7%,75.4%,73.4%,73.4%,64.3%,34.3%
NCCNc1nc2ccccc2c2c(=O)c3cc(F)cc(Cl)c3sc12,-64.3% (active),44.6%,81.4%,-84.3% (active),-70.4% (active),85.5%,44.8%,-92.1% (active),-89.8% (active),99.1%,-68.5% (active),-83.7% (active),-93.7% (active),-30.6% (active),-94.7% (active),-96.3% (active),46.9%,-28.1% (active),29.1%,-27.7% (active)
O=C(c1nc2ccccc2[nH]1)C1C(c2cccc([N+](=O)[O-])c2)C2CC3CCCCC3N2[C@@]12C(=O)Nc1cc(Cl)ccc12 (stereo not given in full),13.5%,15.1%,39.1%,32.4%,19.6%,45.4%,33.5%,19.7%,55.3%,41.4%,31.3%,33.2%,-19.5% (active),46.9%,21.2%,12.2%,-1.86% (active),25.5%,8.76% (active),6.09% (active)
